Bioassay records deposited in PubChem BioAssay by National Center for Advancing Translational Sciences (NCATS).
A selection: hits, their analogues and other compounds. The true share with any hit is near 11%.
L3MBTL1 block: qHTS Assay for the Inhibitors of L3MBTL1. Lethal(3)malignant brain tumor-like protein 1 (Homo sapiens), Q9Y468. AlphaScreen L3MBTL1–H3K9me1 peptide binding. Potency, µM (doses to about 57.1 µM), for inactives: top-dose activity, negative = inhibition, most hits filed as inhibitors. hit rate 0.66% among 230,000; note: potency is the fitted concentration of half-maximal effect; % is set by controls: 0 for no effect and ±100 for the full control effect; nearly all actives have a fitted effect of over 60% in size
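L3MBTL1 (50 nM) pre-complexed 30 min with biotinylated H3(1-15)K9me1 peptide (75 nM), then compounds added for 30 min at room temperature; AlphaScreen streptavidin donor/nickel chelate acceptor beads (10 ug/mL final) read after 30 min dark incubation.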
G9a inh: qHTS Assay for Inhibitors of Histone Lysine Methyltransferase G9a; Histone-lysine N-methyltransferase EHMT2 (Homo sapiens), Q96KQ7; G9a H3K9 monomethylation, AlphaScreen, 2 h; Potency, µM (doses to about 102 µM), without a hit: at the highest dose activity, negative = inhibition, most hits filed as inhibitors; hit rate 8.8% among 350,000; note: potency is the fitted concentration of half-maximal effect; % is set by controls: 0 for no effect and ±100 for the full control effect; nearly all actives have a fitted effect of over 75% in size
Target sequence (Q96KQ7 913-1193 limits assumed): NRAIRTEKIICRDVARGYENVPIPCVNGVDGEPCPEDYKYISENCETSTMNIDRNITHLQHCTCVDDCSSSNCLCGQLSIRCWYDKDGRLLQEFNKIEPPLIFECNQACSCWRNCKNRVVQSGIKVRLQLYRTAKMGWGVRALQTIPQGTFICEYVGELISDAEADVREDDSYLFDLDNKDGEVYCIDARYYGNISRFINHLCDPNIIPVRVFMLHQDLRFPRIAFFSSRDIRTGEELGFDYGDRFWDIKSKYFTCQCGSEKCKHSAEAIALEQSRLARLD
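Methyltransferase reactions run at room temperature for 2 h (20 nM enzyme, 500 nM biotin-H3K9 peptide, 20 uM SAM) after a 15 min compound preincubation; product detected by AlphaScreen beads and anti-H3K9me1 antibody.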
HP1b binding inh: HTS for Inhibitors of HP1-beta Chromodomain Interactions with Methylated Histone Tails; Chromobox protein homolog 1 (Homo sapiens), P83916; AlphaScreen HP1-beta / biotin-H3K9me3 peptide binding; Potency, µM (titrated, usually from 114 µM), for the others: top-dose activity change, negative = inhibition, most hits filed as inhibitors; hit rate 0.56% among 390,000; note: potency is the fitted concentration of half-maximal effect; nearly all actives have a fitted effect of over 70% in size
Target sequence (P83916 whole entry, looked up): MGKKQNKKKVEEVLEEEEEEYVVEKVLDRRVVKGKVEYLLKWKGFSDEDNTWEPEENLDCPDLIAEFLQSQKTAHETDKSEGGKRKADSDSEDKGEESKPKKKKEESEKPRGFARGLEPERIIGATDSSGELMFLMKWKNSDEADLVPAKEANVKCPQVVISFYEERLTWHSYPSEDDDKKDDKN
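Compound inhibition of the preformed complex between 50 nM HP1-beta and 50 nM biotinylated H3K9me3 peptide was read by AlphaScreen. Buffer was PBS pH 7.4 with 0.01% Tween-20. Incubations ran 30 min at room temperature, with 10 ug/mL donor/acceptor beads.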
BAZ2B inh: qHTS Assay for Inhibitors of BAZ2B | Bromodomain adjacent to zinc finger domain protein 2B (Homo sapiens), Q9UIF8 | AlphaScreen BAZ2B-H3K14Ac peptide displacement | Potency, µM (series often up to 114 µM), inactives show top-dose activity change, negative = inhibition, hits mostly inhibitors | hit rate 4.4% among 360,000 | AID 504333, 2011; note: potency is the fitted concentration of half-maximal effect; % is set by controls: 0 for no effect and ±100 for the full control effect; nearly all actives have a fitted effect of over 60% in size
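Protein-peptide AlphaScreen: BAZ2B 50 nM, b-H3K14Ac 50 nM, 1x PBS pH 7.4 + 0.01% Tween-20. Preincubation 30 min RT; cpd 30 min RT (top 110 uM); beads 20 min RT, light-protected.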
PI5P4Ka inh: qHTS for Inhibitors of phosphatidylinositol 5-phosphate 4-kinase (PI5P4K); PI5P4Kalpha enzyme, ADP-Glo luminescence, 60 min; stronger effect = lower value; max response, %; Phosphatidylinositol 5-phosphate 4-kinase type-2 alpha (Homo sapiens), P48426; hit rate 1.2% among 330,000; AID 652105, 2013; active = max response of -50% or lower; inconclusive = between -30% and -50%; inactive = -30% or higher; note: value at the top dose of about 77 µM; % is set by controls: 0 for no effect and ±100 for the full control effect
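Quantitative HTS of the MLSMR library against PI5P4Kalpha with substrate. ATP added last at 5 microM final; room temperature, 60 minutes. Remaining ATP depleted, ADP converted and read as luminescence.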
JMJD2A Tudor inh: qHTS Assay for Inhibitors of JMJD2A-Tudor Domain; Potency, µM (highest dose often 114 µM), for the others: at the highest dose activity change, negative = inhibition, hits mostly inhibitors; AlphaScreen JMJD2A-Tudor / H3K4me3 peptide binding; AID 504339, 2011; hit rate 4.4% among 390,000; note: potency is the fitted concentration of half-maximal effect; % is set by controls: 0 for no effect and ±100 for the full control effect; nearly all actives have a fitted effect of over 50% in size
ADP-Glo counter: qHTS for Inhibitors of PI5P4K: ADP-Glo counter assay | shares compounds with PI5P4Ka inh | ADP-Glo detection counter-screen, luciferase luminescence, no enzyme | Potency, µM (doses to about 76.9 µM), without a hit: top-dose activity change, negative = inhibition, most hits filed as inhibitors | 1,100 tested, under 10 active | AID 743285, 2014
An asterisk follows results filed as active; [ ] = remark or other dose. Unless noted, calls come from the whole dose curve; as a rule, active = well fitted curve in the direction sought with a large enough effect; inconclusive = small, poorly fitted or top-dose-only effect, or another doubt; inactive = no such curve, though single readings can be large; an effect the other way counts as inactive or inconclusive.

Screening O=C(Cn1c(SCc2ccccc2F)nc2ccncc21)Nc1ccccc1C(F)(F)F returned G9a inh -9%[59 µM], HP1b binding inh 27%, BAZ2B inh 4% and JMJD2A Tudor inh -16%.
CCOc1ccc(NC(=O)c2sc3ccccc3c2Cl)cc1 was read as G9a inh 14%[59 µM], HP1b binding inh 31%, BAZ2B inh -1% and JMJD2A Tudor inh -3%.
For Cc1cc(C(=O)Nc2cccc3cccnc23)ccc1[N+](=O)[O-] the results were L3MBTL1 block -5%, HP1b binding inh 24%, BAZ2B inh -15%, PI5P4Ka inh -8 and JMJD2A Tudor inh -8%.
For COc1ccc(CCNC(=O)c2cc(-c3ccco3)nc3ccccc23)cc1 the results were HP1b binding inh inconclusive, PI5P4Ka inh -61*, JMJD2A Tudor inh 45µM* and ADP-Glo counter -1%.
COc1ccc2c([N+](=O)[O-])c(Cl)[nH]c2c1 was read as L3MBTL1 block -9%, G9a inh 25µM*, HP1b binding inh inconclusive, BAZ2B inh 79µM*, PI5P4Ka inh -57*, JMJD2A Tudor inh 56µM* and ADP-Glo counter 0%.
`CCOC(=O)C1=C(CC)Nc2ccccc2N=C1NC(=O)c1ccc(S(=O)(=O)N(C)C)cc1` gave G9a inh -23%[59 µM], HP1b binding inh inconclusive, BAZ2B inh -2%, PI5P4Ka inh -51*, JMJD2A Tudor inh inconclusive and ADP-Glo counter 1%.
For O=C(Cc1cccs1)Nc1nnc(SCc2cccc3ccccc23)s1 the results were L3MBTL1 block -48%, G9a inh 45µM*, HP1b binding inh 30%, BAZ2B inh inconclusive, PI5P4Ka inh -53*, JMJD2A Tudor inh -29% and ADP-Glo counter -1%.
`COc1cccc2c1CCC1=CC(=O)CC[C@@]12C` gave G9a inh -2%[2.33 µM].
CSc1ncccc1C(=O)Nc1ccc(OC(F)(F)F)cc1 was read as L3MBTL1 block 9%, G9a inh 13%, HP1b binding inh 20%, BAZ2B inh 0%, PI5P4Ka inh -58*, JMJD2A Tudor inh 11µM* and ADP-Glo counter 2%.
O=C1C[C@@H](c2ccccc2Cl)N1S(=O)(=O)c1ccccc1[N+](=O)[O-] was read as HP1b binding inh 26% and JMJD2A Tudor inh -15%.
CC(=O)c1ccc(NC(=O)c2noc3c2CCC3)cc1 was read as G9a inh 40µM*, HP1b binding inh inconclusive, BAZ2B inh 56µM*, PI5P4Ka inh -58*, JMJD2A Tudor inh -15%[11.4 µM] and ADP-Glo counter -3%.
For CCOc1ccc(-c2nonc2NC(=O)c2ccc(C)cc2)cc1OCC the results were G9a inh -2%[59 µM], HP1b binding inh 20%, BAZ2B inh 0% and JMJD2A Tudor inh -14%.
